# Data as given in PubChem BioAssay (NCI).
# This is part of a sample that, as a whole, favours compounds with a hit. Of some 83,000 tested, about 20% had one in any assay.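 Percent growth is the endpoint: 0 to 100 indicates growth inhibition (40 means 60% inhibition), 0 means no net growth, and negative values indicate cell death.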 A number with no mark means an inactive call. Activity calls are given as the source filed them. The calls were made as follows: active = growth percent below 10; inactive = the rest.
# Experiments:
# Assay in all cases: NCI-60 one-dose screen, 48 h (100 = growth as untreated, 0 = no growth, -100 = all killed)
# Conditions in all cases: 10 µM unless noted
# [1] = test system: NCI-H23 lung
# [2] = test system: NCI-H226 lung
# [3] = test system: NCI-H322M lung
# [4] = test system: HOP-62 NSCLC
# [5] = test system: NCI-H460 lung
# [6] = test system: HOP-92 NSCLC
# [7] = test system: NCI-H522 lung
# [8] = test system: A549/ATCC NSCLC
# [9] = test system: 786-0 renal
# [10] = test system: COLO 205 colon
# [11] = test system: DU-145 prostate
# [12] = test system: K-562 leukemia
# [13] = test system: MALME-3M melanoma
# [14] = test system: MDA-MB-231 breast
# [15] = test system: RXF 393 renal
# [16] = test system: SF-268 CNS
# [17] = test system: SF-295 CNS
# [18] = test system: SF-539 CNS
# [19] = test system: UACC-257 melanoma
# [20] = test system: M14 melanoma
SMILES,growth [1],growth [2],growth [3],growth [4],growth [5],growth [6],growth [7],growth [8],growth [9],growth [10],growth [11],growth [12],growth [13],growth [14],growth [15],growth [16],growth [17],growth [18],growth [19],growth [20]
CCCCCCCCCCCCCCCCCC1OC[C@H](COC(=O)O[C@@H](C(=O)O[C@H]2C[C@@]3(O)[C@@H](OC(=O)c4ccccc4)[C@@H]4[C@]5(OC(C)=O)CO[C@@H]5C[C@H](O)[C@@]4(C)C(=O)[C@H](OC(C)=O)C(=C2C)C3(C)C)[C@@H](NC(=O)c2ccccc2)c2ccccc2)O1 (stereo not given in full),42.7%,94.3%,47.4%,66.3%,20.9%,75%,60.2%,43.9%,91.2%,13.3%,45.7%,37.5%,58.9%,47.2%,65.2%,73.3%,53%,43.3%,72.2%,29.6%
CC(C)(C)N1CC1C#N (stereo not given),99.5%,103%,96.3%,105%,105%,105%,96%,105%,98.6%,98.7%,105%,99%,103%,96.3%,107%,101%,91.4%,103%,105%,110%
CC1=C(CNO)C2=C(C)C3(CC3)[C@@](C)(O)C(=O)C2=C1,-24.8% (active),25.3%,-15.8% (active),1.62% (active),-0.969% (active),-19.6% (active),-7.65% (active),-7.8% (active),-17.5% (active),-20.4% (active),4.97% (active),88.4%,-62.6% (active),10.3%,-70.3% (active),0.784% (active),-4.83% (active),-35.3% (active),-24.3% (active),26.8%
CN(C)CCCOc1ccc2c(c1)c(C(=O)C(=O)NCCO)cn2Cc1ccccc1,95.6%,103%,105%,100%,105%,92.1%,99%,105%,93.3%,107%,106%,106%,97.1%,104%,89.1%,97.7%,103%,103%,102%,101%
CN[C@@]1(c2ccccc2Cl)CCCC[C@@H]1NCC1CCCO1 (stereo not given in full),97.4%,97.8%,94.1%,97.4%,110%,92%,91.3%,98%,97.7%,109%,111%,100%,95.3%,105%,106%,103%,98.2%,97%,96.5%,101%
COc1ccc(N(CC(=O)NCCC[Te]c2ccccc2)C(=O)CNC(=O)OC(C)(C)C)cc1,-15.5% (active),1.45% (active),-6.97% (active),1.88% (active),-23.9% (active),-19.9% (active),-0.481% (active),-9.26% (active),73.3%,86.9%,48.9%,97%,137%,1.63% (active),114%,24.2%,-10.8% (active),-9.65% (active),109%,9.09% (active)
CC[C@H](C)[C@H](NC(=O)C12CC(NC(C)=O)(C1)C2)C(=O)N(C)[C@H](C[C@@H](OC(C)=O)c1nc(C(=O)N[C@@H](Cc2ccccc2)C[C@H](C)C(=O)OC)cs1)C(C)C,30.9%,19.9%,51.3%,20.3%,3.12% (active),19.9%,1.64% (active),22.6%,16%,-31.5% (active),0.412% (active),11.5%,51.8%,28.5%,43.9%,27.2%,18.7%,1.61% (active),49.6%,2.48% (active)
CC(C)CCC1(CCCl)C(=O)NC(=O)NC1=O,99.6%,96.6%,101%,106%,101%,91.2%,104%,91%,96.1%,110%,107%,116%,95.3%,101%,98.1%,109%,96.2%,100%,91.1%,96.7%
CC(=O)ONc1ccc([N+](=O)[O-])c(C(F)(F)F)c1,92.1%,97.8%,108%,80%,109%,99.6%,97.8%,95.3%,97.6%,106%,108%,105%,111%,102%,115%,95.3%,97.8%,93.5%,110%,98.8%
O=P(Oc1ccc(Cl)cc1)(N1CC1)N1CC1,65.4%,87.8%,99.6%,81.3%,39.3%,81.2%,66.8%,60.2%,84.5%,94.6%,54.4%,85.3%,104%,106%,73.9%,89%,66.2%,81.4%,94.8%,86.5%
CC(=O)O[C@H](C[C@H](C(C)C)N(C)C(=O)[C@@H](NC(=O)[C@H]1CCCCN1C)C(C)C)c1nc(C(=O)N[C@@H](Cc2ccccc2)C[C@H](C)C(=O)O)c(C)s1,35.9%,52.6%,52.8%,32.1%,7.72% (active),25.6%,-4.18% (active),11.9%,26.1%,-62.6% (active),21.8%,14%,58.5%,23.5%,53.9%,29.7%,15.9%,4.22% (active),46.3%,6.5% (active)
C=C1C(=O)O[C@H]2[C@H]1CC/C(COC(=O)C(=O)c1cn(Cc3ccccc3)c3ccccc13)=C\CC[C@@]1(C)O[C@@H]21,-51.7% (active),-70.3% (active),-25.6% (active),2.07% (active),-11.4% (active),-46.7% (active),-69% (active),-42.7% (active),-75.3% (active),-52.4% (active),-54.1% (active),5.58% (active),-41.7% (active),-57.2% (active),-90.2% (active),-57.5% (active),18.8%,-51.3% (active),-65.4% (active),-66% (active)
COc1cc2c(=O)n(C3CCCCCCC3)c3c4cc[nH]c4ncc3c2cc1OC,57.5%,17.8%,34.8%,6.39% (active),13.6%,46.2%,48.8%,25.4%,31.2%,58.5%,62.5%,8.73% (active),62.6%,42.1%,19.1%,42.4%,33.2%,-0.216% (active),93.8%,71.4%
COc1ccc(-n2c(C)nc3cc(OC)c(OC)cc3c2=O)cc1OC,101%,99.1%,97%,102%,106%,103%,101%,98%,102%,99.5%,105%,104%,62.3%,116%,118%,97.2%,100%,96.2%,102%,106%
